Data: PubChem BioAssay (Tox21)
The source made the active and inactive calls. Unless noted, calls follow the shape of the dose curve; as a rule, active = well fitted curve in the direction sought with a large enough effect in the repeat runs; inconclusive = weak or mixed curves; inactive = no such curve, though single readings can be large; an effect the other way counts as inactive or inconclusive.

Legend:
[1] = qHTS assay to identify small molecule antagonists of the thyroid receptor (TR) signaling pathway - cell viability counter screen (AID 743064); also: nearly all actives have a fitted effect of over 50% in size; also: potency is read from the fitted curve at half-maximal effect
In short: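 Plate GH3.TRE-Luc cells; incubate 4 h at 37 °C; add compound, then T3 to 1 nM final; incubate 23.5 h; add CellTiter-Fluor; incubate 30 min at 37 °C, 5% CO2; read fluorescence.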

[2] = qHTS assay to identify small molecule antagonists of the thyroid receptor (TR) signaling pathway (AID 743065); also: nearly all actives have a fitted effect of over 55% in size; also: potency is read from the fitted curve at half-maximal effect
In short: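 GH3.TRE-Luc rat pituitary cells carrying two TR response elements driving luciferase were plated for 4 h, given compound plus 1 nM T3 (final), and incubated 23.5 h at 37 C. ONE-Glo luminescence measured reporter inhibition; CellTiter-Fluor fluorescence tracked cytotoxicity.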

[3] = tested on: thyroid hormone receptor (rat, GH3 cells); test: qHTS assay to identify small molecule agonists of the thyroid receptor (TR) signaling pathway (AID 743066; calls by dose curve)
[4] = qHTS assay to identify small molecule antagonists of the estrogen receptor alpha (ER-alpha) signaling pathway - cell viability counter screen (AID 743074; calls by dose curve;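 also: HEK293 cells carrying ER-alpha-UAS-bla reporter stimulated with 17beta-estradiol; nearly all actives have a fitted effect of over 45% in size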; also: potency is read from the fitted curve at half-maximal effect)
[5] = qHTS assay to identify small molecule antagonists of the estrogen receptor alpha (ER-alpha) signaling pathway using the BG1 cell line - cell viability counter screen (AID 743081);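 also: compound given together with 17beta-estradiol as the ER stimulus; nearly all actives have a fitted effect of over 45% in size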; also: potency is read from the fitted curve at half-maximal effect
Aromatase (Homo sapiens) = Aromatase (Homo sapiens) (UniProt P11511); test: qHTS assay to identify aromatase inhibitors (AID 743083); also: nearly all actives have a fitted effect of over 55% in size; also: potency is read from the fitted curve at half-maximal effect
Chain of Aromatase (Homo sapiens) (P11511 whole entry, looked up): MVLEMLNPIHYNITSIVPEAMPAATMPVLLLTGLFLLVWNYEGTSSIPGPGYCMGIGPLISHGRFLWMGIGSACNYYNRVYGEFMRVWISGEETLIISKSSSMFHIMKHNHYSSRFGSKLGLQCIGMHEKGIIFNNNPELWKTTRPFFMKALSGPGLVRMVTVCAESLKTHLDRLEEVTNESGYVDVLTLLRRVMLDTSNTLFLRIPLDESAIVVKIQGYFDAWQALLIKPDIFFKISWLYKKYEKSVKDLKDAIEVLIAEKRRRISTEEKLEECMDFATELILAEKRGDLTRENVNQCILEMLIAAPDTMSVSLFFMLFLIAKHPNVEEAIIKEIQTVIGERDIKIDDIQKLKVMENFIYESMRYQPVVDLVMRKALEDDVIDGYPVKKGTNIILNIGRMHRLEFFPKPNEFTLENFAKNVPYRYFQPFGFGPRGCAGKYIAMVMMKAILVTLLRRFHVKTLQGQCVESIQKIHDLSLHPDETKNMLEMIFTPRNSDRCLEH

[6] = qHTS assay to identify aromatase inhibitors - cell viability counter screen (AID 743084);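 also: cells stimulated with testosterone during compound exposure; nearly all actives have a fitted effect of over 55% in size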; also: potency is read from the fitted curve at half-maximal effect
[7] = biological target: Aryl hydrocarbon receptor (Homo sapiens) (UniProt P35869); test: qHTS assay to identify small molecule that activate the aryl hydrocarbon receptor (AhR) signaling pathway (AID 743085); also: nearly all actives have a fitted effect of over 15% in size; also: potency is read from the fitted curve at half-maximal effect;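 as to activation: HG2L7.5c1 human HepG2 liver cells with stably integrated DRE-driven firefly reporter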
Chain of Aryl hydrocarbon receptor (Homo sapiens) (P35869 whole entry, looked up): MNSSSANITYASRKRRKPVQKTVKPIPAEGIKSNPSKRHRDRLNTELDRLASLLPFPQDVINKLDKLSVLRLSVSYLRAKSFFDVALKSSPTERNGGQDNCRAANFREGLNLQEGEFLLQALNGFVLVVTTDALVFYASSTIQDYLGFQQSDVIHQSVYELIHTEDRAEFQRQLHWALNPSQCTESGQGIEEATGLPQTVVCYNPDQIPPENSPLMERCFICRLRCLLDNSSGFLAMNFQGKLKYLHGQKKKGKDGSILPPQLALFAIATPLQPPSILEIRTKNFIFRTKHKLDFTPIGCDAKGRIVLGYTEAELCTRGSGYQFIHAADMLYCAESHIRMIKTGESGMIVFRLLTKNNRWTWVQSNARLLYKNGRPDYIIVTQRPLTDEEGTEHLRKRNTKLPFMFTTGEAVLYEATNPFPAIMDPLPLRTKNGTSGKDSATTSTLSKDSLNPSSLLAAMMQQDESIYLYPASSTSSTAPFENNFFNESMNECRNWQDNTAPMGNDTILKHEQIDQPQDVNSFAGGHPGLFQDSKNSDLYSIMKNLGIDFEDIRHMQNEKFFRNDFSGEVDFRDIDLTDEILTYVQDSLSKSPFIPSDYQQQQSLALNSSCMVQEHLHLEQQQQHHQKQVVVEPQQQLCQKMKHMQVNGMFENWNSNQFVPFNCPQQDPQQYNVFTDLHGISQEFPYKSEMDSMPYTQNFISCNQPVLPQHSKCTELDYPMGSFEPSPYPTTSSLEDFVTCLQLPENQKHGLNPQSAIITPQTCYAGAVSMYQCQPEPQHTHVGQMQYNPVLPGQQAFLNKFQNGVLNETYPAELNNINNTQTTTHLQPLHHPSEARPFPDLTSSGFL
In short: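 Steps: seed HepG2-AhR-luc cells; allow 5 h at 37C; pin-transfer test compound or vehicle; incubate 24 h at 37C; add viability dye (30 min, 37C) and read fluorescence; add luciferase substrate (30 min, RT) and read luminescence.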

[8] = qHTS assay to identify small molecule antagonists of the peroxisome proliferator-activated receptor gamma (PPARg) signaling pathway - cell viability counter screen (AID 743194); also: nearly all actives have a fitted effect of over 55% in size; also: potency is read from the fitted curve at half-maximal effect
In short: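 PPARg-UAS-bla HEK293H cells were plated, rested 5 h at 37 C, then treated with compounds plus rosiglitazone (50 nM final) for 17 h at 37 C; viability was then read by CellTiter-Glo luminescence after 30 min at room temperature.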

[9] = qHTS assay for small molecule agonists of the antioxidant response element (ARE) signaling pathway - cell viability counter screen (AID 743203; calls by dose curve; also: nearly all actives have a fitted effect of over 55% in size; also: potency is read from the fitted curve at half-maximal effect)
In short: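 ATP content via CellTiter-Glo luminescence served as the viability measure. Cells: ARE-bla HepG2, 2,000 per well. Exposure: 16 hrs, 37C/5% CO2.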

[10] = qHTS assay for small molecule activators of the heat shock response signaling pathway - cell viability counter screen (AID 743209); also: nearly all actives have a fitted effect of over 50% in size; also: potency is read from the fitted curve at half-maximal effect
In short: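 Compounds dissolved in DMSO were added to overnight-plated HSE-bla HeLa cells and left 5 h at 37 C. Cell viability was quantified by luminescence using CellTiter-Glo.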

[11] = biological target: Peroxisome proliferator-activated receptor gamma (Homo sapiens) (UniProt P37231); test: qHTS assay to identify small molecule agonists of the peroxisome proliferator-activated receptor gamma (PPARg) signaling pathway (AID 743094; active = well fitted activation curve with a large enough effect in the signal ratio in the repeat runs, not every such curve was filed as active; inconclusive = weak or mixed curves, or effect the other way; inactive = no such curve, though single readings can be large or run the other way; the % refers to the signal ratio)
Chain of Peroxisome proliferator-activated receptor gamma (Homo sapiens) (P37231 whole entry, looked up): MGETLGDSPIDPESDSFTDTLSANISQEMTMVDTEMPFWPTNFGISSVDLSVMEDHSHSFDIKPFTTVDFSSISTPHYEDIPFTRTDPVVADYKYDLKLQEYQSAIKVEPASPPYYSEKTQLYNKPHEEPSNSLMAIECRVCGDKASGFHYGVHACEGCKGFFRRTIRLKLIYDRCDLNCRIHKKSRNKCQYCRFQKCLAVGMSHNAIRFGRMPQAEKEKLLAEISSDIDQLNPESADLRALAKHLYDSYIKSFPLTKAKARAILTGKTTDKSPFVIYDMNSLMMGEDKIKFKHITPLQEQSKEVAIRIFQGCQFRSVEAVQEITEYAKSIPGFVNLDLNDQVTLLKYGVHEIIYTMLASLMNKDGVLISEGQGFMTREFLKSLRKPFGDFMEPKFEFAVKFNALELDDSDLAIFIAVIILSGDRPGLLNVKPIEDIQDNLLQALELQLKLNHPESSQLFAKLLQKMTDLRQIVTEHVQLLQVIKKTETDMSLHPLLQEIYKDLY
In short: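 Agonism was assessed in a beta-lactamase reporter system, HEK293H cells with a stably integrated UAS-bla construct under PPARg control; the 17 h treatment at 37C preceded a 1 h room-temperature FRET substrate read.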

[12] = qHTS assay for small molecule activators of the heat shock response signaling pathway (AID 743210; active = well fitted activation curve with a large enough effect in the signal ratio in the repeat runs, with a control signal flat, not every such curve was filed as active; inconclusive = weak or mixed curves; the % refers to the signal ratio; also: potency is read from the fitted curve at half-maximal effect)
In short: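 Heat shock element–beta-lactamase HeLa reporter cells; qHTS with compounds for 5 h at 37 C; detection by FRET substrate fluorescence after 2.5 h at RT.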

[13] = qHTS assay for small molecule agonists of the antioxidant response element (ARE) signaling pathway (AID 743202; active = well fitted activation curve with a large enough effect in the signal ratio in the repeat runs, not every such curve was filed as active; inconclusive = weak or mixed curves, or effect the other way; inactive = no such curve, though single readings can be large or run the other way; the % refers to the signal ratio; also: potency is read from the fitted curve at half-maximal effect)
In short: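 Following a 16 h, 37 C exposure of reporter HepG2 cells (ARE-driven beta-lactamase, 2,000 cells/well) to compounds, FRET substrate was applied for 2 h at room temperature and fluorescence intensity recorded.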

[14] = biological target: Estrogen receptor (Homo sapiens) (UniProt P03372); test: qHTS assay to identify small molecule antagonists of the estrogen receptor alpha (ER-alpha) signaling pathway (AID 743069; active = well fitted curve in the direction sought with a large enough effect in the signal ratio in the repeat runs, not every such curve was filed as active; inconclusive = weak or mixed curves, or effect the other way; inactive = no such curve, though single readings can be large or run the other way; the % refers to the signal ratio; also: potency is read from the fitted curve at half-maximal effect)
Chain of Estrogen receptor (Homo sapiens) (P03372 whole entry, looked up): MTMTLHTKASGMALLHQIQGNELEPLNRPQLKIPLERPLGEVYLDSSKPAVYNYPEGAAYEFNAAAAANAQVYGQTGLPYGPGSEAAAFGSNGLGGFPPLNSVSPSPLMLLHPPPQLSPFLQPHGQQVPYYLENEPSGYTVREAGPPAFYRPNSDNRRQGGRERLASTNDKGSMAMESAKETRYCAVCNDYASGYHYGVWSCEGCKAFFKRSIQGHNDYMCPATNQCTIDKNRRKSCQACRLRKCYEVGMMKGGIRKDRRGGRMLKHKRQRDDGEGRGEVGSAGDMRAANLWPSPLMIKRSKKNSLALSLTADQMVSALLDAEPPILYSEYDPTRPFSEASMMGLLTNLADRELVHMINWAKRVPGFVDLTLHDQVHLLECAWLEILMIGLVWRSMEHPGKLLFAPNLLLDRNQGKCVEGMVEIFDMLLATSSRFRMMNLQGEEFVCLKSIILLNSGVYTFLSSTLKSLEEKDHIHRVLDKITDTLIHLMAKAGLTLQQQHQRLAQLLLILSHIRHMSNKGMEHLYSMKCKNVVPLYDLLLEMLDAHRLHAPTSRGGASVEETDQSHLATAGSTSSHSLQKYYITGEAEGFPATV
In short: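 A 17beta-estradiol challenge was applied right after compound transfer to ER-alpha-UAS-bla HEK293 cells previously kept in charcoal-stripped serum. Plates stood 18 hr at 37C and 5% CO2; fluorescence was read following 2 hr FRET substrate loading at room temperature.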

[15] = biological target: Estrogen receptor (Homo sapiens) (UniProt P03372); test: qHTS assay to identify small molecule agonists of the estrogen receptor alpha (ER-alpha) signaling pathway (AID 743075; calls by dose curve;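 also: HEK293 GripTite cells with ER-alpha and UAS-driven beta-lactamase reporter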); conditions: HEK293 ER-alpha-UAS-bla, beta-lactamase FRET ratio, 18 h; activation: at 70.1 µM (top of the series)
[16] = biological target: Estrogen receptor (Homo sapiens) (UniProt P03372); test: qHTS assay to identify small molecule agonists of the estrogen receptor alpha (ER-alpha) signaling pathway using the BG1 cell line (AID 743079); conditions: BG1Luc4E2 cells, ERE-luciferase agonist, 22 h; for activation: at 70.3 µM (top of the series); also: potency is read from the fitted curve at half-maximal effect; as to all read-outs here: nearly all actives have a fitted effect of over 20% in size
[17] = qHTS assay to identify small molecule antagonists of the estrogen receptor alpha (ER-alpha) signaling pathway using the BG1 cell line (AID 743080; calls by dose curve;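 also: BG1 cells stimulated with 17beta-estradiol alongside compound; nearly all actives have a fitted effect of over 25% in size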; also: potency is read from the fitted curve at half-maximal effect)
In short: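 After 5 days in phenol-red-free 10% charcoal-stripped FBS medium, BG1-Luc-4E2 cells were seeded, left 24 h at 37 C, co-treated with compounds and 17beta-estradiol for 21.5 h, then assayed for viability and luciferase.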

[18] = qHTS assay to identify small molecule that activate the aryl hydrocarbon receptor (AhR) signaling pathway - cell viability counter screen (AID 743086); also: nearly all actives have a fitted effect of over 45% in size; also: potency is read from the fitted curve at half-maximal effect
In short: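 HepG2-AhR-luc (HG2L7.5c1) cells, 4000/well, were preincubated 5 h at 37C, exposed to compound in qHTS format for 24 hr at 37C, then given CellTiter-Fluor for 30 min; viability was read as fluorescence in the reporter wells.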

[19] = biological target: Peroxisome proliferator-activated receptor gamma (Homo sapiens) (UniProt P37231); test: qHTS assay to identify small molecule antagonists of the peroxisome proliferator-activated receptor gamma (PPARg) signaling pathway (AID 743191; calls by dose curve; also: nearly all actives have a fitted effect of over 30% in size)
In short: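 GeneBLAzer PPARg UAS-bla HEK293H cells carrying a UAS-driven beta-lactamase reporter were plated at 3000 cells/well, preincubated 5 h at 37C, then given compound for 17 h at 37C; LiveBLAzer B/G FRET substrate was read after 1 h at room temperature.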
% is scaled to controls: 0 for no effect and ±100 for the full control effect.

Cc1cc(O)c(C(C)(C)C)cc1Sc1cc(C(C)(C)C)c(O)cc1C
inactive: Potency [3] | Potency [7]
active: Potency [1] 3.43 µM | Potency [2] 2.43 µM | Potency [4] 17.3 µM | Potency [5] 54.4 µM | Potency (Aromatase (Homo sapiens)) 13.7 µM | Potency [6] 30.6 µM | Potency [8] 10.9 µM | Potency [9] 7.68 µM | Potency [10] 10.9 µM

CO[Si](CCCNc1ccccc1)(OC)OC
inactive: Potency [1] | Potency [2] | Potency [3] | Potency [4] | Potency [5] | Potency (Aromatase (Homo sapiens)) | Potency [6] | Potency [7] | Potency [11] | Potency [8] | Potency [10] | Potency [12]

O=C(OCC1CO1)C1CCCCC1C(=O)OCC1CO1 (stereo unspecified)
inactive: Potency [3] | Potency [4] | Potency [7] | Potency [11] | Potency [8] | Potency [10] | Potency [12]
active: Potency [1] 54.5 µM | Potency [2] 27.3 µM | Potency [6] 48.6 µM | Potency [13] 48.6 µM

CCCCCCCCCCCCCCCCCC[N+](C)(C)Cc1ccccc1
inactive: Potency [3] | Potency [7]
active: Potency [1] 11 µM | Potency [2] 7.77 µM | Potency [4] 22.1 µM | Potency (Aromatase (Homo sapiens)) 21.9 µM | Potency [6] 49 µM | Potency [8] 44.1 µM | Potency [9] 19.5 µM | Potency [10] 27.8 µM

O=c1[nH]sc2ccccc12
active: Potency [1] 5.45 µM | Potency [2] 3.06 µM | Potency (Aromatase (Homo sapiens)) 30.6 µM | Potency [6] 24.3 µM | Potency [18] 68.6 µM | Potency [9] 30.6 µM | Potency [10] 54.9 µM
inactive: Potency [14] | Potency [4] | Potency [15] | activation [16] -22% | Potency [17] | Potency [5] | Potency [7]

c1ccc(CSCc2ccccc2)cc1
inactive: Potency [1] | Potency [2] | Potency [3] | Potency [4] | Potency [5] | Potency (Aromatase (Homo sapiens)) | Potency [6] | Potency [7] | Potency [18] | Potency [11] | Potency [19] | Potency [8] | Potency [9] | Potency [10] | Potency [12]

O=C1c2ccccc2Cc2ccccc21
active: Potency [1] 5.49 µM | Potency [16] 7.75 µM
inactive: Potency [2] | Potency [3] | Potency [4] | Potency (Aromatase (Homo sapiens)) | Potency [7] | Potency [18] | Potency [11] | Potency [8] | Potency [13] | Potency [9] | Potency [10] | Potency [12]

CCCCCCCC[P+](CCCCCCCC)(CCCCCCCC)CCCCCCCC
active: Potency [1] 4.3 µM | Potency [2] 3.05 µM | Potency [14] 21.7 µM [cytotoxic] | Potency [4] 15.4 µM | Potency [17] 1.71 µM | Potency [5] 8.58 µM | Potency (Aromatase (Homo sapiens)) 1.53 µM | Potency [6] 9.63 µM | Potency [18] 19.2 µM | Potency [8] 4.34 µM | Potency [9] 10.8 µM | Potency [10] 5.46 µM
inactive: Potency [7]

Cc1c(C)c2c(c(C)c1OC(=O)CCC(=O)O)CC[C@@](C)(CCC[C@H](C)CCC[C@H](C)CCCC(C)C)O2
active: Potency [1] 23.7 µM
inactive: Potency [2] | Potency [3] | Potency [4] | Potency [5] | Potency (Aromatase (Homo sapiens)) | Potency [6] | Potency [7] | Potency [9] | Potency [10] | Potency [12]

OCCN1CCN(CC/C=C2/c3ccccc3Sc3ccc(C(F)(F)F)cc32)CC1
inactive: Potency [14] | Potency [15] | activation [16] -29.2% | Potency [17] | Potency [5] | Potency (Aromatase (Homo sapiens)) | Potency [7] | Potency [10] | Potency [12]
active: Potency [1] 15 µM | Potency [2] 11.9 µM | Potency [9] 29.8 µM

CCCCCCCCOc1ccccc1C(=O)Nc1ccc(C(=O)OCC[N+](C)(CC)CC)cc1
inactive: Potency [4] | Potency [15] | activation [16] -29.5% | Potency [17] | Potency [5] | Potency (Aromatase (Homo sapiens)) | Potency [6] | Potency [7]
active: Potency [1] 26.6 µM | Potency [2] 26.6 µM | Potency [9] 29.8 µM

Cc1ccc(-n2nc(C(C)(C)C)cc2NC(=O)Nc2ccc(OCCN3CCOCC3)c3ccccc23)cc1
inactive: Potency [1] | Potency [3] | Potency [4] | Potency [15] | Potency [17] | Potency [5] | Potency (Aromatase (Homo sapiens)) | Potency [6] | Potency [18] | Potency [8] | Potency [13] | Potency [9] | Potency [12]
active: Potency [14] 13.4 µM [inconclusive] | Potency [7] 15 µM

CN1CCC(Nc2ncc3ncnc(Nc4ccc(F)c(Cl)c4)c3n2)CC1
inactive: Potency [4] | Potency [8] | Potency [10]
active: Potency [1] 11.9 µM | Potency [2] 9.44 µM | Potency [7] 13.3 µM | Potency [12] 13.9 µM

NC(=O)N1C(=O)C(C(=O)c2cc(Cl)cs2)c2cc(F)c(Cl)cc21 (stereo unspecified)
inactive: Potency [15] | Potency [10]
active: Potency [1] 61.1 µM | Potency [2] 61.1 µM | Potency [4] 49 µM | Potency [5] 8.63 µM | Potency [7] 24.3 µM | Potency [18] 12.2 µM | Potency [8] 13.8 µM | Potency [9] 8.63 µM
